# ± gives the standard deviation of the averaged measurements. Targets with the largest changes are over-represented here; the source holds about 5,400 in all.
# Target: T1, FARSB (UniProt Q9NSD9)
# T1 sequence (whole entry): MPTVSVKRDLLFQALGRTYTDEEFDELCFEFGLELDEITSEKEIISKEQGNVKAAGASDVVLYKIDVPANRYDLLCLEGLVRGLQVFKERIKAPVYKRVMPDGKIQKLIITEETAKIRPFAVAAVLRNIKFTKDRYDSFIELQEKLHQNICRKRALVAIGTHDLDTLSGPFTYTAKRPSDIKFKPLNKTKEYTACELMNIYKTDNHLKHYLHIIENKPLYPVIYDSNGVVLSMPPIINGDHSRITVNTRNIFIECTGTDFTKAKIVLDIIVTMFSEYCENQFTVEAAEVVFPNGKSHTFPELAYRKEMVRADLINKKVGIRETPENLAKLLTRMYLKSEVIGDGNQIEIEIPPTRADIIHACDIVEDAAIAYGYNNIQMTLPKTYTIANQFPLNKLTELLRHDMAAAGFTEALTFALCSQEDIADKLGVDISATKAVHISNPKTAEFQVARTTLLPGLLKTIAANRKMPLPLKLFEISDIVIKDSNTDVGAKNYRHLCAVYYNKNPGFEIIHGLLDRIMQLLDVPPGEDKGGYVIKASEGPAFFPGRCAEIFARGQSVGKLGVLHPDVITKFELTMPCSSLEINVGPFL
# Assay: NP40-soluble protein abundance relative to vehicle (solubility fold change) (ratio); higher = more soluble protein in presence of GTP
# Experimental: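 Solubility proteome profiling in Jurkat crude lysate. Lysate was treated with Mg-GTP (0.1-10 mM) for 10 min at room temperature and 3 min at 37 °C, then solubilised with 0.8% NP40 and benzonase, followed by ultracentrifugation. Proteins were quantified by TMT10 LC-MS/MS; the value is the NP40-soluble abundance relative to the NP40-processed vehicle, from 3 independent experiments.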
smiles,measurement,setting,value
Nc1nc2c(ncn2[C@@H]2O[C@H](COP(=O)(O)OP(=O)(O)OP(=O)(O)O)[C@@H](O)[C@H]2O)c(=O)[nH]1 [guanosine triphosphate],NP40-soluble protein abundance,concentration: 0.1mM,1.05 ± 0.043
same,NP40-soluble protein abundance,concentration: 0.5mM,1.06 ± 0.074
same,NP40-soluble protein abundance,concentration: 1mM,0.933 ± 0.035
same,NP40-soluble protein abundance,concentration: 2mM,0.944 ± 0.091
same,NP40-soluble protein abundance,concentration: 4mM,0.954 ± 0.064
same,NP40-soluble protein abundance,concentration: 6mM,0.925 ± 0.059
same,NP40-soluble protein abundance,concentration: 8mM,0.875 ± 0.012
same,NP40-soluble protein abundance,concentration: 10mM,0.844 ± 0.057

# From the supplement of paper PMC6411743
